The text below walks through data of publication PMC7826789 (International Journal of Molecular Sciences, 2021).

Consider `CCCS(=O)(=O)Nc1ccc(F)c(-n2cc(-c3cncc(OC)c3)nn2)c1F` [BI00865461], for which the Kinases covered result in the test with ZAK is on record as “ZAK”.
With `CNS(=O)(=O)c1ccc(N(C)C)c(Nc2ncnc3cc(OC)c(OC)cc23)c1` [GSK114], in the test on ZAK, the Kinases covered entry is listed as “ZAK”.
In the case of `NC(=O)c1cccnc1COc1cc(-c2ccc(N3CCOCC3)nc2)cc2ncccc12` [BI01125081], in the test with ZAP70, the Kinases covered result is “ZAP70”.
`O=C1Nc2ccc(I)cc2C1=Cc1cc(Br)c(O)c(Br)c1` [GW305074X]: the Kinases covered result with cRAF is recorded as “cRAF”.
On to `CCn1c(-c2nonc2N)nc2cncc(CNC3CCNCC3)c21` [SB-747651A], for which, in the test on p70S6K, the Kinases covered entry is on record as “p70S6K”.
